Compound activity from PubChem BioAssay.
The full list was thinned out, with hits kept by preference.
Sm TGR inh = qHTS Assay for the Inhibitors of Schistosoma Mansoni Peroxiredoxins | Schistosoma mansoni thioredoxin glutathione reductase (TGR), Q962Y6 | purified TGR, DTNB reduction, TNB absorbance 405 nm | Potency, µM (doses to about 114 µM), without a hit: at the highest dose activity change, negative = inhibition, most hits filed as inhibitors | 3% of 360,000 active; note: potency is the fitted concentration of half-maximal effect; % is set by controls: 0 for no effect and ±100 for the full control effect; nearly all actives have a fitted effect of over 60% in size
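TGR 20 nM + NADPH 100 uM (dispensed conc.), cpd preinc 15 min RT; start with NADPH (500 uM addition) then DTNB (15 mM addition). Kinetic TNB absorbance, 405 nm filter. Four-parameter Hill fit across titration.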
Shiga toxin inh = A qHTS for Small Molecule Inhibitors of Shiga Toxin; Vero cells, Shiga toxin protein synthesis inhibition reporter; inhibition, % at 38.7 µM; 9.2% of 290,000 active; in the data active = inhibition mostly above about 28%, no sharp cut-off; inactive = mostly below about 43%; note: 0% is about no effect
Cycloheximide cs = Cycloheximide Counterscreen for Small Molecule Inhibitors of Shiga Toxin | cell reporter, cycloheximide protein synthesis inhibition counterscreen | max response, % | 12% of 300,000 active | AID 2314, 2010; in the data active = max response mostly above about 13%, no sharp cut-off; inactive = mostly below about 14%; note: read at 38.3 µM for the half of the compounds with a filed dose; 0% is about no effect
Tb PYK inh = qHTS of Trypanosoma Brucei Inhibitors | TbPYK enzyme, Kinase-Glo Plus ATP luminescence, 45 min | Potency, µM (series often up to 76.8 µM), without a hit: top-dose activity, negative = inhibition, actives largely listed as inhibitors | 0.12% of 410,000 active; note: potency is the fitted concentration of half-maximal effect; % is set by controls: 0 for no effect and ±100 for the full control effect; nearly all actives have a fitted effect of over 50% in size
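Quantitative HTS: titrated library compounds versus trypanosomal pyruvate kinase in TEA buffer (pH 7.2) containing KCl, MgCl2, BSA and Tween-20. Reactions were initiated with ADP, 130 uM final. Kinase-Glo Plus luminescence was read after 45 min at RT.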
LmPK inhibitor = qHTS Assay for Inhibitors of Leishmania Mexicana Pyruvate Kinase (LmPK); purified LmPK, Kinase-Glo ATP luminescence, 1 h; Potency, µM (highest dose often 57.5 µM), for inactives: top-dose activity change, negative = inhibition, usual class: inhibitors; 0.37% of 290,000 active; note: potency is the fitted concentration of half-maximal effect; % is set by controls: 0 for no effect and ±100 for the full control effect
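In 50 mM imidazole pH 7.2 with 7 mM MgCl2, LmPK (0.1 nM) turned over PEP (0.5 mM) and ADP (0.1 mM) for 1 h at room temperature. Luciferase read-out of ATP.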
Giardia FBPA inh = qHTS Assay for Inhibitors of Fructose-1,6-bisphosphate Aldolase from Giardia Lamblia; A8B2U2; Potency, µM (doses to about 59.6 µM), without a hit: top-dose activity, negative = inhibition, actives largely listed as inhibitors; purified Giardia FBPA; 0.71% of 290,000 active; note: potency is the fitted concentration of half-maximal effect; % is set by controls: 0 for no effect and ±100 for the full control effect; nearly all actives have a fitted effect of over 55% in size
Target sequence (A8B2U2 whole entry, looked up): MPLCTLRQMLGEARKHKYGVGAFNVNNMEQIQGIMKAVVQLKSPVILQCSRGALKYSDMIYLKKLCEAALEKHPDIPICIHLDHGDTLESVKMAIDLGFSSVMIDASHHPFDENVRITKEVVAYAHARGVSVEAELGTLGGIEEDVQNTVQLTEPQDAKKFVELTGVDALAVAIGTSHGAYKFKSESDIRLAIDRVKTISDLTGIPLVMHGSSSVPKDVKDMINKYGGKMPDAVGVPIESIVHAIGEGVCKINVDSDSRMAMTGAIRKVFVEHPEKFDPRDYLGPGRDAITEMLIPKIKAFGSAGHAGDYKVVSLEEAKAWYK
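Giardia FBPA (40 nM reagent) was preincubated 10 min at RT with compound (up to 57.5 uM final), then substrate plus GAPDH/TPI/NAD/arsenate coupling system with diaphorase/resazurin was added; resorufin fluorescence (525/598 nm) was read after 20 min.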
The depositor's hits bear a star. Unless noted, calls come from the whole dose curve; as a rule, active = well fitted curve in the direction sought with a large enough effect; inconclusive = small, poorly fitted or top-dose-only effect, or another doubt; inactive = no such curve, though single readings can be large; an effect the other way counts as inactive or inconclusive.

Cc1cc(C)c(C(=O)NCCCN2CCOCC2)c(C)c1 was read as Sm TGR inh 9.3%, Shiga toxin inh -2.6, Cycloheximide cs -3.8, Tb PYK inh 1.5%, LmPK inhibitor -0.1% and Giardia FBPA inh -3.6%.
For CC(=O)N(CC1CCCO1)c1nnc(-c2ccccn2)s1 (centres undefined) the results were Sm TGR inh -22.5%, Shiga toxin inh 42.0, Cycloheximide cs 22.4, Tb PYK inh 0.0%, LmPK inhibitor 3.6% and Giardia FBPA inh -4.4%.
Screening Cc1cc(NC(=O)Nc2cccc([N+](=O)[O-])c2)no1 returned Sm TGR inh 3.2%, Shiga toxin inh 18.0, Cycloheximide cs 17.1, Tb PYK inh 2.7%, LmPK inhibitor -3.4% and Giardia FBPA inh -0.5%.
Screening CC1/C=C/C=C/C=C/C=C/C=C/C=C/C=C/C(OC2OC(C)C(O)C(N)C2O)CC2O[C@@](O)(CC(O)CC(O)C(O)CCC(O)CC(O)CC(=O)OC(C)[C@H](C)C1O)CC(O)C2C(=O)O (some centres undefined) returned Giardia FBPA inh -26.7%.
Screening O=C(O)Cn1c(=O)c(-c2ccccc2)nc2ccccc21 returned Sm TGR inh -0.6%, Shiga toxin inh -3.5, Cycloheximide cs 4.0, Tb PYK inh -1.0%, LmPK inhibitor -5.6% and Giardia FBPA inh 8.3%.
O=C(COc1ccccc1F)Nc1ccccc1OCc1cc(=O)n2ccccc2n1 was read as Sm TGR inh 0.3% and Tb PYK inh -2.5%.
Screening c1nc(SSc2ncnc3nc[nH]c23)c2[nH]cnc2n1 returned Tb PYK inh 3.55µM*.
For COc1cccc(C2=CC(c3cccs3)n3nnnc3N2)c1 (centres undefined) the results were Sm TGR inh inconclusive, Shiga toxin inh 48.2*, Cycloheximide cs 40.6*, Tb PYK inh 2.3%, LmPK inhibitor 4.7% and Giardia FBPA inh -9.7%.
`CCCCC(=O)Nc1cccc(C(=O)Nc2ccccc2C(=O)O)c1` gave Sm TGR inh -3.2%, Shiga toxin inh 24.9, Cycloheximide cs 6.0, Tb PYK inh 1.7%, LmPK inhibitor -10.6% and Giardia FBPA inh 3.3%.
Cc1csc2nc(CSc3nc4ccccc4o3)c(Br)n12 was read as Sm TGR inh -5.2%, Shiga toxin inh 78.1*, Cycloheximide cs 51.7*, Tb PYK inh -8.5%, LmPK inhibitor -18.4% and Giardia FBPA inh -10.9%.
CSc1ccc(CN(C)CC(=O)Nc2ccc(C)cc2Br)cc1 was read as Sm TGR inh 1.5%, Shiga toxin inh 12.7, Cycloheximide cs -3.1, Tb PYK inh 9.0%, LmPK inhibitor -2.0% and Giardia FBPA inh 3.8%.
`CC(C)(Oc1ccc(Cl)cc1)C(=O)NCc1ccco1` gave Sm TGR inh 7.08µM*, Shiga toxin inh 3.7, Cycloheximide cs -4.0, Tb PYK inh -4.9%, LmPK inhibitor 1.1% and Giardia FBPA inh 5.8%.
For O=C(COc1ccc(Cc2ccccc2)cc1)c1ccc(F)cc1 the results were Sm TGR inh 5.2%, Shiga toxin inh -17.0, Cycloheximide cs 34.8*, Tb PYK inh -2.1%, LmPK inhibitor -4.8% and Giardia FBPA inh 2.2%.
`CCCC[n+]1ccc(-c2nc3ccc([N+](=O)[O-])cc3[nH]2)cc1` gave Sm TGR inh 4.7%, Shiga toxin inh 6.3, Cycloheximide cs 6.8, Tb PYK inh 2.7%, LmPK inhibitor 0.9% and Giardia FBPA inh -5.3%.
O=C(NCCc1ccccc1F)c1cccc2cccnc12 was read as Sm TGR inh 1.7%, Shiga toxin inh 82.3*, Cycloheximide cs 52.0*, Tb PYK inh 0.0%, LmPK inhibitor -6.0% and Giardia FBPA inh -10.2%.
For Cc1cc(C)n(-c2nncc(-c3ccccc3)n2)n1 the results were Sm TGR inh 3.9%, Shiga toxin inh 70.7, Cycloheximide cs 26.0*, Tb PYK inh -5.1%, LmPK inhibitor -5.4% and Giardia FBPA inh -18.9%.
For COc1ccc(-c2nc3c4ccccc4[nH]c(=O)n3n2)cc1 the results were Sm TGR inh -9.3%, Shiga toxin inh 54.7*, Cycloheximide cs 23.6*, Tb PYK inh 5.4%, LmPK inhibitor 6.2% and Giardia FBPA inh 8.1%.
O=C(CSc1ccccn1)N1CCN(c2ccccc2)CC1 was read as Sm TGR inh -17.1%, Shiga toxin inh 35.1*, Cycloheximide cs 34.8*, Tb PYK inh -19.7%, LmPK inhibitor 0.4% and Giardia FBPA inh -9.9%.
For Oc1ccc2c3c1O[C@H]1[C@@H](O)C=CC4[C@@H](C2)NCC[C@@]341 (some centres undefined) the results were Tb PYK inh -1.6%.
Cc1cc(C)nc(NC(=O)/C=C/c2ccccc2Cl)n1 was read as Sm TGR inh 5.7%, Shiga toxin inh 70.2*, Cycloheximide cs 44.7*, Tb PYK inh -9.5%, LmPK inhibitor -8.7% and Giardia FBPA inh 10.2%.
`CCCc1nc2cc3c(cc2[nH]1)n(C)c(=O)n3C` gave Sm TGR inh 22.4µM*, Shiga toxin inh 1.6, Cycloheximide cs -1.5, Tb PYK inh -1.4%, LmPK inhibitor 5.5% and Giardia FBPA inh inconclusive.
`CCc1ccc(/C=C2/C(=O)N(CC)C(=S)N2C)s1` gave Sm TGR inh -0.6%, Shiga toxin inh 27.8, Cycloheximide cs 3.3, Tb PYK inh 2.6%, LmPK inhibitor -9.0% and Giardia FBPA inh -1.0%.
For Nc1nc(CSc2ncn(-c3ccccc3)n2)cs1 the results were Sm TGR inh -4.2%, Shiga toxin inh 92.4*, Cycloheximide cs 38.3*, Tb PYK inh -4.9%, LmPK inhibitor 3.2% and Giardia FBPA inh 0.9%.
`CCOC(=O)c1cnc(SSc2ncc(C(=O)OCC)c(N)n2)nc1N` gave Sm TGR inh 50.1µM*, Cycloheximide cs -2.6, Tb PYK inh inconclusive, LmPK inhibitor 0.2% and Giardia FBPA inh -15.8%.
Cc1[nH]c2ccc(O)cc2c1CCN was read as Sm TGR inh 39.8µM*, Tb PYK inh -3.6% and Giardia FBPA inh 3.54µM*.
Screening c1ccc(C(c2nnnn2Cc2ccco2)N2CCN(c3nc4ccccc4s3)CC2)cc1 (centres undefined) returned Sm TGR inh -16.6%, Shiga toxin inh 58.0*, Cycloheximide cs 31.1*, Tb PYK inh 0.7%, LmPK inhibitor 6.8% and Giardia FBPA inh -1.2%.
Screening CC(C)COc1ccc(C(=O)Nc2ccc(SC(F)F)cc2)cc1 returned Sm TGR inh -6.6%, Shiga toxin inh 39.3, Cycloheximide cs 24.1*, Tb PYK inh -5.6%, LmPK inhibitor 1.2% and Giardia FBPA inh 4.0%.
Screening CN1CCN(c2nc(-c3ccc4c(c3)OCO4)nc3ccccc23)CC1 returned Giardia FBPA inh 2.8%.
